# Assay outcomes deposited in PubChem by The Scripps Research Institute Molecular Screening Center.
# An excerpt weighted towards active compounds, which were near 3.5% of everything screened.
# MITF primary: MITF inhibitors, primary screen, biochemical, AlphaScreen, human; 650,000 tested, 0.91% active; Microphthalmia-associated transcription factor (Homo sapiens), O75030; inhibition, % at 2.6 µM; AlphaScreen MITF homodimerization, bead proximity signal; in the data active = inhibition above about 50%
# GPR151 activ: activators of human GPR151, primary screen, cell-based, PathHunter beta-arrestin, luminescence; PathHunter beta-arrestin GPR151 cells; G-protein coupled receptor 151 (Homo sapiens), Q8TDV0; activation, % at 11.2 µM; AID 1508602, 2020; 650,000 tested, 1% active; in the data active = activation above about 4.9%
# TEAD-YAP inh: TEAD-YAP interaction inhibition, primary screen, TEAD-YAP interaction inhibitor project, luminescence, HEK-TIYL cells. 640,000 tested, 1.4% active. inhibition, % at 9.12 µM. AID 1259422, 2018. TEAD-Gal4/YAP UAS-luciferase luminescence; in the data active = inhibition above about 32%
# FBW7 act: FBW7 E3 ligase activators, primary screen, biochemical, AlphaScreen, human | F-box/WD repeat-containing protein 7 (Homo sapiens), Q969H0 | AlphaScreen FBW7–phospho-cyclin E peptide binding, activator screen | normalized activity (activation), % at 26.1 µM | 650,000 tested, 0.13% active | AID 1259310, 2017; in the data active = normalized activity above about 1.9%;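 note: purified mutant Fbw7 with reduced substrate affinity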
# Target sequence (Q969H0 whole entry, looked up): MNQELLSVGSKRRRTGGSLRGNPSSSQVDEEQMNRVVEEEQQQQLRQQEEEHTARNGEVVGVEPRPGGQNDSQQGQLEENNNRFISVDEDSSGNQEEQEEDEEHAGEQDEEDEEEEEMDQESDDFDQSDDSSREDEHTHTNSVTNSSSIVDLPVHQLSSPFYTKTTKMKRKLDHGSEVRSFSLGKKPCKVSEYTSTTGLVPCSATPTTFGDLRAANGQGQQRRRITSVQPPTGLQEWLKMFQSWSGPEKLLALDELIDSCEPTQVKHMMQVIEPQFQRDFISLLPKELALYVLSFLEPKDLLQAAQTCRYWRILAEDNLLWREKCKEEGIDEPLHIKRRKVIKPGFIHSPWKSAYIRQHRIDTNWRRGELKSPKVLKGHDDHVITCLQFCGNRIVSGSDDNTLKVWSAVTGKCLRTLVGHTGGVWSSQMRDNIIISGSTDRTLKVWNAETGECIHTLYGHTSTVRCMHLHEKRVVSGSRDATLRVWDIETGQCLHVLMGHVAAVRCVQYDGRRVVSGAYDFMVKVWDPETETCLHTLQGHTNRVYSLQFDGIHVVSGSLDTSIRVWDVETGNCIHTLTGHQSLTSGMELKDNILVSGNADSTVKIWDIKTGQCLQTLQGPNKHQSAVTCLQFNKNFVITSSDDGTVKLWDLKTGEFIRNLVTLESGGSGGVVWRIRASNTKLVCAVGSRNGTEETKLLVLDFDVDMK
# A number is an active result; n = inactive.
SMILES,MITF primary,GPR151 activ,TEAD-YAP inh,FBW7 act
CCNc1nc(OC)nc(Oc2ccc(C(=O)OCC)cc2)n1,n,n,n,n
COc1cccc(NC(=O)CSc2nc3c(sc(=S)n3-c3cc(Cl)ccc3OC)c3nc4ccccc4n23)c1,n,n,n,n
O=C1NC(=S)N(c2ccc(F)cc2)C(=O)/C1=C\c1ccc2c(c1)OCCO2,71,n,n,n
COc1ccc(C2Oc3c(cc(Br)cc3OC)C=C2[N+](=O)[O-])cc1OC (stereo not given),n,n,69.5,n
Cc1cc(N2CCN(C(=O)c3ccccc3F)CC2)c(F)cc1[N+](=O)[O-],n,n,n,n
CCOc1ccc(S(=O)(=O)Nc2cc(OC)ccc2OC)cc1,n,n,63,n
CCOC(=O)c1ccc(N=CC2=C(O)c3ccccc3C2=O)cc1,n,n,48,n
CCN(CC)c1ccc(C(=O)c2ccc(N(CC)CC)cc2)cc1,n,n,34,n
CCOC(=O)c1ccc(CN(Cc2ccc(F)cc2)S(=O)(=O)c2ccc(F)c(C)c2)cc1,n,n,n,n
Oc1ccc(-c2cnc3c(Nc4ccc5[nH]ccc5c4)nccn23)cc1,n,n,69,n
CN1CCN(c2ccc(-c3cccc(C(=O)NCCO)n3)cc2)CC1,n,n,n,n
O=C1CCCN1CCCNc1nc(-c2ccc(N3CCOCC3)nc2)nc2c1ncn2-c1ccsc1,n,n,48,n
COc1cc(Br)cc(/C=N/NC(=O)c2ccccc2O)c1O,n,n,72,n
Cc1c(C(=O)Nc2c(F)cccc2F)sc2ncnc(N3CCN(c4ccccc4)CC3)c12,n,n,n,n
COc1cc(Nc2nc3ccccc3n3cnnc23)cc(OC)c1OC,n,n,n,n
CCOc1ccccc1OCCN1CCCCC1,n,n,n,n
CCC(=O)NC(c1cccs1)c1ccc2cccnc2c1O (stereo not given),n,n,76.6,n
O=C(c1cc(-c2ccccc2)on1)N1CCCCCC1,n,n,n,n
COc1cc([N+](=O)[O-])cc(/C=N\NC(=O)CNc2ccccc2C)c1O,n,n,n,n
Cc1ccc2nc(-c3ccc4ccccc4c3)cn2c1,n,n,94,n
Clc1ccc(OCCN2CCNCC2)c(Cl)c1,n,n,n,n
Cc1ccc(-c2noc(C3CCN(S(=O)(=O)c4ccccc4)CC3)n2)cc1,n,n,n,n
CCOC(=O)c1sc2ncnc(Nc3cccc(C)c3)c2c1C,n,n,n,n
Nc1ccc(-c2nc3cccnc3s2)cc1,n,n,34,n
O=C1c2ccc([N+](=O)[O-])cc2C(=O)N1CCO,n,n,n,n
SMILES,MITF primary,GPR151 activ,TEAD-YAP inh,FBW7 act
COc1cc(C=O)ccc1OCC(=O)Nc1ccc2ccccc2c1,n,n,n,n
OCCN1CCN(C(c2cccs2)c2ccc3cccnc3c2O)CC1 (stereo not given),n,n,87.1,n
COC(=O)c1ccccc1NC(=O)c1ccc(C(=O)Nc2ccccc2C(=O)OC)cc1,n,n,n,n
O=c1[nH]c(N2CCCC2)nc2c1CN(Cc1cccn1-c1cccnc1)CC2,n,n,n,n
COC(=O)CCCCCNc1n[nH]c(=O)[nH]c1=O,n,n,n,n
CC[n+]1c(-c2ccc(C)cc2)csc1Nc1ccc(NC(C)=O)cc1,n,n,62,n
CCCCOc1ccc(C(=O)N/C(=C\c2ccco2)C(=O)OC)cc1,n,n,n,n
CC(=O)Nc1ccc(Oc2nnc(C)c3ccccc23)cc1,n,n,65.3,n
Cc1ccc(/C=C2/SC(=S)N(CCC(=O)O)C2=O)o1,n,n,n,n
Fc1ccccc1CSc1ccc2nnc(-c3ccncc3)n2n1,n,n,n,n
COC(=O)c1ccccc1NC(=O)CN(c1cccc(C)c1C)S(=O)(=O)c1ccccc1,n,n,n,n
CC(Nc1nc2nc[nH]c2c(=O)[nH]1)C(=O)O (stereo not given),n,n,n,n
COc1cc(/C=C2\SC(=S)N(CCCC(=O)O)C2=O)ccc1O,n,n,62,n
N#C/C(=C/Nc1ccc(F)c([N+](=O)[O-])c1)c1nc(-c2ccccc2)cs1,n,n,n,n
CNC(=O)c1ccccc1Nc1cc(Nc2ccc(C(=O)N3CCOCC3)cn2)ncc1C(F)(F)F,n,n,85.8,n
COc1ccc(-c2noc(N3CCCCC3)n2)cc1,n,n,n,n
Cc1ccc(Cn2c(C)cc(=O)c3cc(NC(=O)CCC(=O)N4CCCC4)ccc32)cc1,n,n,n,n
CC(C)n1cnc2c(NCc3nc4ccccc4[nH]3)nc(N3CCN(Cc4ccc5c(c4)OCO5)CC3)nc21,n,n,68,n
O=C(NCCc1ccccc1)c1ccc(OC2CCN(C(=O)C3=CCCC3)CC2)cc1,n,n,64.8,n
CC1=NN(c2cccc(C(=O)O)c2)C(=O)/C1=C\c1ccco1,65,n,n,n
O=C(N/N=C/c1ccc(O)cc1O)c1ccc(-c2ccccc2)cc1,n,n,45,n
CC(C)(C)c1ccc(C(=O)O/N=C(\N)c2ccccc2)cc1,n,n,85.8,n
CCC(CC)C(=O)Nc1cccc(-c2cn3nc(OC)ccc3n2)c1,n,n,n,n
Cc1ccc(N(C)S(=O)(=O)c2ccc3[nH]cc(C(=O)NCCN(C)C)c(=O)c3c2)cc1C,n,n,n,n
Cc1sc(NC(=O)CN(C(=O)c2ccccc2)C2CCCC2)c(C(N)=O)c1C,n,n,41,n
SMILES,MITF primary,GPR151 activ,TEAD-YAP inh,FBW7 act
O=C(Nc1cccc(O)c1)c1scc2c1CCCC2,n,n,79,n
Cc1nc2c3ccccc3nc(SCC(=O)NCc3ccco3)n2n1,n,n,n,n
O=C(N/N=C/c1ccc(O)cc1)c1ccccn1,n,n,n,n
CCN(CC)C(=O)c1ccc(Oc2nnnn2-c2ccccc2)c(OC)c1,n,n,32,n
Fc1cc(-c2nc(Nc3cccc(Cn4cccn4)c3)ncc2F)cc(N2CCOCC2)c1,n,n,n,n
CN1CCc2c(sc3c2C(=O)NC(c2ccc(O)c(O)c2)N3)C1 (stereo not given),66,n,n,n
COC(=O)C1=CN(Cc2ccc(C)cc2)C=C(C(=O)OC)C1c1cc(F)ccc1F,n,n,n,n
COc1cccc(/C=N/NC(=O)c2ccc(Cn3nc(C)cc3C)cc2)c1O,n,n,52.6,n
Cc1cccc(C(=O)Nc2sc3c(c2C(=O)N2CCN(C)CC2)CCCC3)c1,n,n,n,n
CN(C)c1ccc(/C=C/CN2CCN(Cc3ccc4c(c3)OCO4)CC2)cc1,68,n,n,n
CS(=O)(=O)Nc1ccccc1C(=O)N1CCN(c2ccc(F)cc2)CC1,n,n,n,n
O=C(NCc1nc2ccccc2[nH]1)c1ccc2nc(-c3ccc(N4CCOCC4)nc3)sc2c1,n,n,n,6.9
Cn1nc(CC(=O)Nc2ccc(F)cc2Cl)c2ccccc2c1=O,n,n,46,n
CC(=O)c1ccc(-c2ccc(SC(C)C)nc2)cc1,n,n,n,n
